# Source: PubChem (National Center for Advancing Translational Sciences (NCATS))
# Shown are actives, neighbours in structure and some others; about 12% of the full set was active somewhere.
# NS1 function inh – inhibitors of influenza NS1 protein function; 270,000 tested, 0.4% active; Potency, µM (top dose mostly 46.1 µM), for the others: at the highest dose activity, positive = more growth; AID 2326; further: potency means the concentration at half of the fitted maximal effect; actives are rising curves; nearly all actives have a fitted effect of over 50% in size
#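 Growth recovery, yeast-based: influenza A NS1 expressed in S. cerevisiae causes slow growth, and suppressors are detected by OD600. The parent strain without NS1 is used as positive control.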
# Shiga toxin inh – Shiga toxin inhibition; inhibition, % at 38.7 µM; AID 2315; 290,000 tested, 9.2% active; Vero cells, Shiga toxin protein synthesis inhibition reporter; in the data active means inhibition mostly above about 28%, no sharp cut-off; inactive means mostly below about 43%; further: 0% is about no effect
# SARS PLpro yeast – inhibitors of SARS-CoV papain-like protease in yeast | 330,000 tested, 0.19% active | S. cerevisiae expressing SARS-CoV PLpro, growth rescue | AID 485353 | Potency, µM (titrated, usually from 32.9 µM), inactives show at the top dose activity, positive = growth rescue, most hits filed as activators; further: potency means the concentration at half of the fitted maximal effect; 0% is about no effect; nearly all actives have a fitted effect of over 55% in size
# CHX counter – counter-screen hit for Shiga toxin inhibitors, cycloheximide; cell reporter, cycloheximide protein synthesis inhibition counterscreen; max response, %; 300,000 tested, 12% active; AID 2314; in the data active means max response mostly above about 13%, no sharp cut-off; inactive means mostly below about 14%; further: read at 38.3 µM for the half of the compounds with a filed dose; 0% is about no effect
# * marks the source's active call; other numbers are inactive results; ? = inconclusive; · = not tested or not shown; + = active, no number; ! = not confirmed by another sample. Unless noted, the call rests on the fitted dose curve.
SMILES,NS1 function inh,Shiga toxin inh,SARS PLpro yeast,CHX counter
CC(C)=CC(=O)Nc1ccc2c(c1)OCO2,-4%,68*,·,25*
Cc1ccc(C)c(OCc2nc3ccccc3[nH]2)c1,·,88*,-6%,43*
COc1ccc(OCc2cc(C(=O)N3CCCN(C(C)=O)CC3)no2)c(Cl)c1,-3%,43*,1%,32*
Cc1noc(NS(=O)(=O)c2ccc(N/C=C/C(=O)c3cccnc3)cc2)c1C,-19%,43*,-7%,16*
CCc1ccc2c(CC(=O)NNC(=O)c3ccncc3)coc2c1,·,·,-5%,·
CCCn1c(SC(C)C(=O)NC2CCCC2)n[nH]c1=O (centres undefined),·,·,-5%,·
CCOc1ccc(N)c(SSc2cc(OCC)ccc2N)c1,-66%,88*,-10%,45*
CCC(=O)Nc1cccc(-c2nc3ccccc3o2)c1,-34%,48,-19%,16*
O=C(Nc1cnc2sccn2c1=O)c1ccc(Cl)cc1Cl,1%,120*,4%,38*
O=C(Nc1cccc(Cl)c1)Nc1cccc(Cl)c1,5%,68*,-10%,20*
COC(=O)c1cc(NC(=O)Nc2cccc(Cl)c2)ccc1Cl,-55%,73,-22%,22*
COc1ccc(-n2c(C)n[nH]c2=O)cc1,27%,-10,4%,-2
COc1ccccc1/C=C/C(=O)N1CCCC1,27%,36,-6%,33*
COc1ccc(CN(C(=O)CN2C(=O)NC3(CCC(C)CC3)C2=O)C(C)Cc2cccs2)cc1 (centres undefined),·,·,-2%,·
COc1ccc(NC(=O)NCCCN2CCc3ccccc3C2)cc1,?,10,-2%,-2
CC1=C(C(=O)Nc2ccc(CC(=O)NCc3ccccc3C)cc2)SCCO1,-5%,55*,-2%,22*
NC(=O)NC1NC(=O)NC1=O (centres undefined),5%,19,0%,-6
O=[N+]([O-])c1ccc(N/N=C/c2ccccc2O)cc1,-71%,89*,-9%,65*
O=C(Nc1cccc(Cl)c1)OCc1cn(-c2ccccc2)nn1,·,20,-6%,15
COc1cccc(CN(C)C(=O)c2cc(-c3cccs3)nc3ccccc23)c1,-62%,-4,-2%,1
O=C(Nc1nnc(S(=O)(=O)N2CCOCC2)s1)c1ccccc1Cl,9%,-1,-2%,-3
COc1ccc(NCc2nnc(-c3ccccc3)o2)cc1,14%,28*,0%,20*
COc1cccc(-n2nnnc2SCC(=O)Nc2nc3c(s2)CCCC3)c1,10%,87*,4%,25*
Cc1cc2c(cc(C(=O)OC(C(=O)NCC3CCCO3)C(C)C)n2C)o1 (centres undefined),8%,34,0%,15*
COCc1c(C(=O)Nc2nc(C)cs2)oc2ccccc12,·,44*,-5%,25*
SMILES,NS1 function inh,Shiga toxin inh,SARS PLpro yeast,CHX counter
CN(c1ccccc1)c1nc(N)c([N+](=O)[O-])c(N2CCCC2)n1,-11%,81*,-3%,37*
Cc1cc(C(=O)CN2CC(C)OC(C)C2)c(C)n1-c1ccccc1 (centres undefined),8%,50*,0%,13*
Cc1ccc(N2C(=O)CC(Cc3cccc(C)c3)C2=O)cc1 (centres undefined),2%,7,0%,6
CN(C(=O)Nc1cnc2ccccc2c1)c1ccccc1,-7%,28*,-1%,34*
CCCc1nnc2n1N=C(c1ccc(-c3cc(Cl)ccc3Cl)o1)CS2,-10%,+,5%,21*
Cc1cc(O)c(C(=O)/C=C/c2ccc(Cl)cc2)c(=O)o1,14%,50*,-2%,32*
Cc1ccc(NC(=O)CSc2nnc(CNC(=O)c3ccco3)n2C)cc1C,·,·,2%,·
CCOC(=O)c1ccc(S(=O)(=O)N2CCN(C(=O)C3CSC4(C)CCC(=O)N34)CC2)cc1 (centres undefined),·,·,-4%,·
FC(F)(F)c1nnc2c(Sc3ccc(Cl)cc3)nc3ccccc3n12,12%,26,1%,-7
COc1ccccc1C(=O)NNC(=O)c1ccccc1[N+](=O)[O-],11%,-9,-23%,-1
Nc1nn(-c2ccccc2)c2ccc([N+](=O)[O-])cc12,-30%,34,-5%,26*
Cc1ccsc1/C=N/Nc1ccc(C(=O)O)cc1,-45%,4,-5%,-3
N#Cc1c(NC(=S)NC(=O)c2ccccc2)sc2c1CCCC2,?,35*,-7%,34*
O=C(O)CC/C(=N\Nc1ccc([N+](=O)[O-])cc1S(=O)(=O)N1CCOCC1)c1cccs1,-1%,-6,0%,1
CC(/C=C/c1ccc(N(C)C)cc1)=N\N=C(/N)SC1CC(=O)N(c2ccc(C(=O)O)cc2)C1=O (centres undefined),?,70*,29%,45*
Cc1cccc2cc(/C=N/NC(=O)c3ccncc3)c(Cl)nc12,-31%,10,0%,1
O=C(Nc1ccccc1)N(C1=NCCC1)c1ccccc1,-5%,35,-1%,-1
O=C(CS(=O)(=O)c1ccccc1)c1cc2ccccc2oc1=O,-12%,63*,-21%,32*
CCC(C(=O)NC1CCCCC1)n1c(SCc2ccccc2F)nc2ccncc21 (centres undefined),20%,44,2%,17*!
COC(=O)c1sccc1NC(=O)c1cccc(OC)c1,-69%,12,-9%,1
Cc1onc(-c2c(Cl)cccc2Cl)c1NC(=O)NNc1ccccc1,-1%,-4,0%,-1
Cc1ccc(COC(=O)c2nn(-c3ccccc3)nc2N)cc1,·,21,-5%,18*
COc1cccc(NC(=O)N2CCCC2C(=O)Nc2ccc3c(c2)OCCO3)c1 (centres undefined),·,-3,-3%,8
Cc1ccccc1NC(=O)CSc1nnc(NC(=O)c2ccco2)s1,9%,0,-6%,-2
c1ccc(-c2cn3c(n2)SCC3)cc1,0%,50*,25%,29*
SMILES,NS1 function inh,Shiga toxin inh,SARS PLpro yeast,CHX counter
Cn1ccnc1SCC(=O)c1cccc(Br)c1,6%,60,3%,27*
C[C@H]1C=C(C(=O)NC2CC2)O[C@@H](OCc2ccc(CO)cc2)C1,-4%,43,3%,13*
Oc1ccc(-c2cn3c(n2)SCC3)cc1,-3%,20,2%,13
O=C(Oc1ccc2ccccc2c1Cl)N1CCCC1,-45%,59*,-1%,38*
Cn1c(SCC2CCCO2)nnc1-c1ccncc1 (centres undefined),2%,14,2%,-3
O=C(CCCOC(=O)c1ccc(O)cc1O)c1ccc(Br)cc1,·,·,-2%,·
COc1ccc(NS(=O)(=O)c2cccc(C(=O)Nc3ccccc3C(=O)O)c2)cc1,?,-11,2%,-3
CCCCn1nnc(NC(=O)c2ccc(-c3cccc(Cl)c3)o2)n1,-55%,68*,-12%,33*
CC(C)(C)c1nnc(NC(=O)NS(=O)(=O)c2ccccc2)s1,0%,29,3%,23*
CCn1cc(C(=O)N(CCC(C)C)c2c(N)n(Cc3ccccc3)c(=O)[nH]c2=O)c(=O)c2ccc(C)nc21,·,15,-5%,-4
O=C(c1cc(COc2ccc(F)cc2Cl)on1)N1CCN(C2CCCC2)CC1,-2%,19,-2%,-3
